# Source: ChEMBL document CHEMBL1157539, “Thousands of chemical starting points for antimalarial lead identification” (Nature, 2010)
# Tested on: Plasmodium falciparum
# Experiment: GSK_TCMDC: Inhibition of Plasmodium falciparum Dd2 in whole red blood cells, using parasite LDH activity as an index of growth. Test compounds present at 2uM
# Assay type: functional
row,Structure (SMILES),Inhibition [%]
1,CO/C(=C\C=C\c1cc2cc(Cl)c(Cl)cc2[nH]1)C(=O)NCCCN1CCN(c2cccc(CCCO)c2)CC1,36
2,Cc1cc(CN2CC[C@H](NC(=O)c3ccc(Cl)c(Cl)c3)C2)ccc1OCCN1CCCC1.O=C(O)C(F)(F)F,92
3,O=C(N[C@@H](Cc1ccccc1)C(=O)NCCN1CCOCC1)c1ccc(O)c(-c2ccc(Cl)c(Cl)c2)c1,31
4,CCCc1nc2c(N3CCCN(C(=O)NC4CCCCC4)CC3)cccc2n1Cc1ccccn1,10
5,Cc1ccc2[nH]c(-c3cc(-c4cccc(C#N)c4)cnc3N)nc2c1.O=C(O)C(F)(F)F,99
6,CC(C)c1ccc(S(=O)(=O)N(c2ccc3c(c2)OCO3)C2CCN(Cc3ccccc3)C2)cc1 (stereo not given),92
7,CCCCc1ccc(-c2ccc3[nH]c(C)c(Br)c(=O)c3c2)cc1,97
8,O=C(Nc1cccc(-c2cccc(-c3nc4cc(C(F)(F)F)ccc4[nH]3)c2)c1)c1cccnc1,70
9,O=C(Nc1cccc(F)c1)N[C@H]1CCN(CCCCCNC(=O)C2CC2c2ccc(Cl)c(Cl)c2)C1 (stereo not given in full),1
10,Cc1[nH]c(C)c(-c2ccc(-c3ccc(F)cc3)nc2)c(=O)c1Br,96
11,CN1CCN(CCCN(Cc2ccc(-c3ccc(CNCc4ccc5c(c4)OCO5)cc3)cc2)C(=O)CCC2CCCC2)CC1.O=C(O)C(F)(F)F,85
12,COc1ccccc1N=C1SC(=Cc2cn(CC(=O)N3CCCc4ccccc43)c3ccccc23)C(=O)N1C1CCCCC1,99
13,O=C(NC1CCN(CCN2CCC(c3cn(CCO)c4ccccc34)CC2)CC1)c1ccc(-c2ccc(C(F)(F)F)cc2)cc1,54
14,Cl.O=C(/C=C/c1ccc(Cl)c(Cl)c1)N1CCC(CCN2CCC(c3c[nH]c4cnccc34)CC2)CC1,100
15,O=C(Nc1ccc2c(c1)CN(Cc1ccc(N3CCCC3)o1)CCC2)c1ccoc1.O=CO,76
16,CCCc1ccc(NC(=O)c2ccc(CN3CCCN(Cc4ccc(OC)cc4)CC3)cc2)cc1.O=C(O)C(F)(F)F,0
17,Oc1ccc2[nH]c(-c3ccc(OC(F)(F)F)cc3)nc2c1CNC1CCCC1,97
18,COc1ccc(CN(C)CC(O)COc2ccc(NC(=O)c3cccc4c(=O)c5cccc(OC)c5[nH]c34)cc2)cc1OC (stereo not given),65
19,Cc1ccnc(NC(=O)c2cc(-c3cccc([N+](=O)[O-])c3)nc3onc(C)c23)c1,44
20,CCN(CC)CCCC(C)Nc1c(-c2ccc(Br)cc2)cnc2ccccc12 (stereo not given),95

row,Structure (SMILES),Inhibition [%]
1,CC(=O)N1N=C(c2ccc(Cl)cc2)Sc2c1nc(-c1ccccc1)n2C(C)=O,81
2,CCc1cc2c(O)c([N+](=O)[O-])c(=O)oc2cc1OCCCCCOc1cc2oc(=O)c([N+](=O)[O-])c(O)c2cc1CC,0
3,O=C(O)C(F)(F)F.O=C1CCCN1CCCNCc1ccc(-c2ccc(-c3nc4cc(F)ccc4[nH]3)s2)cc1,91
4,CC(C)(C)Oc1ccc(CC2NC3(C(=O)N(Cc4ccc(C(C)(C)C)cc4)c4ccccc43)C3C(=O)N(c4ccc(Br)cc4)C(=O)C23)cc1 (stereo not given),94
5,N#Cc1cc([N+](=O)[O-])ccc1-n1nc(-c2cccc(Cl)c2)n(CC2CCCO2)c1=S (stereo not given),89
6,OCCN1CCN(C(=S)NC2CCCCC2)CC1,0
7,C=CCOC(=O)N1CCC(CNCc2cccc(-c3ccc(-c4nc5ccccc5[nH]4)s3)c2)C1.O=C(O)C(F)(F)F (stereo not given),63
8,NC1CCN(Cc2ccc(-c3ccc(-c4nc5ccccc5[nH]4)cc3)cc2)C1.O=C(O)C(F)(F)F (stereo not given),100
9,CCn1c(C)cc(C=C2SC(=Nc3ccccc3)NC2=O)c1C,87
10,O=C(Nc1cccc(C(F)(F)F)c1)NC1CCN(c2ccnc3ccccc23)CC1.O=C(O)C(F)(F)F,43
11,O=C(c1cccc(-c2noc(C(F)(F)F)n2)c1)N1CCN(c2ccncc2)CC1,56
12,C=CCOC(=O)N1CCC(CNCc2ccc(-c3cccc(-c4nc5cc(F)ccc5[nH]4)c3)cc2)C1.O=C(O)C(F)(F)F (stereo not given),99
13,CCOc1ccc2[nH]c(C)cc(=NN=Cc3ccccc3)c2c1,8
14,CCCc1cc(Cc2cnc(N)nc2N)ccc1OCCCCCC(=O)O.Cl,0
15,COc1cc2nccc(Nc3ccc(OCc4ccc(NC(C)=O)cc4)cc3)c2cc1OC.Cl,95
16,CN(C)Cc1cc2c(O)c(Cc3ccccc3)ccc2o1,69
17,Br.Oc1ccc(CNCCCCCCNCCc2ccc(Cl)cc2)cc1O,7
18,Cn1c(Nc2cc(C(C)(C)C)on2)nc2cc(Nc3ccnc(Nc4ccc(CS(C)(=O)=O)cc4)n3)ccc21,68
19,COc1cc2nc(N(C)C)nc(Nc3ccc4c(cnn4Cc4ccccc4)c3)c2cc1OC,100
20,CC(=O)Nc1ccc2[nH]cc(C3CCN(CCC4CCN(C(=O)/C=C/c5ccc(Cl)c(Cl)c5)CC4)CC3)c2c1,7
